Screen size: about 360,000 compounds; about 2,400 (0.67%) were called active. The full list was thinned out, with actives kept by preference. A number with no mark means an inactive call.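 The calls were made as follows: active = inhibition above about 55% (limit read from the data); inconclusive = no clear call, values can overlap the other calls; inactive = the rest.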
Assay: LAMP-1 surface exposure blockers, TALL-104 cells – cell-based, flow cytometry, MLPCN library, primary screen (AID 651702)
Conditions: TALL-104 LAMP-1 surface exposure, at 10 µM, active compounds read high, cells stimulated with thapsigargin and PMA

| Compound | inhibition |
| --- | --- |
| COc1ccc(NS(=O)(=O)c2cc(NC(=O)CC(=O)c3ccc([N+](=O)[O-])cc3)ccc2C)cc1 | -16.7% |
| Cc1cc2oc(=O)cc(CN(C)Cc3ccccc3)c2cc1Cl | -1.1% |
| CCCC(C(=O)n1nc(C)cc1C)C(NS(=O)(=O)c1ccc(C)cc1)c1ccccc1 (stereo unspecified) | 66% (active) |
| CCOc1ccc(N2C(=O)/C(=C/c3ccc(C)o3)N(C)C2=S)cc1 | 76.4% (active) |
| COCCc1nn2c(=O)cc(COC(=O)c3cc(OC)c(OC)c(OC)c3)nc2s1 | -0.5% |
| Cc1cc(NC(=O)CS(=O)(=O)c2cn(C)c3ccccc23)no1 | -1.6% |
| COc1ccc(S(=O)(=O)NCC(c2ccco2)N2CCOCC2)cc1 (stereo unspecified) | -1.5% |
| COC(=O)c1ccc(COC(=O)c2cnc(Cl)c(Cl)c2)cc1 | -4.5% |
| Cc1ccccc1CN1C[C@@H]2C[C@@H](c3ccc4nsnc4c3)N3CCC[C@@]23C1=O | -2.3% |
| Cc1ccc2[nH]c(=O)c(-c3nc4c(C)cccn4c3NCc3ccco3)cc2c1 | 19.3% |
| COc1cccc(COc2ccc(N(C)S(=O)(=O)c3ccccc3)cc2)c1 | 72% (active) |
| C=CCn1c(SCC(=O)/C(C#N)=C(\C)N)nc2sc(C)c(C)c2c1=O | -1.8% |
| COc1ccc(CN2CCN(Cc3cn(C)nc3-c3ccccc3)CC2CCO)c(C)c1C (stereo unspecified) | 4.6% |
| COCCn1c(C)cc(C(=O)COC(=O)/C=C/c2cccc(OC)c2)c1C | -3.8% |
| CC(C)(O)C#Cc1ccc(CN2CCC(CO)(CCc3ccccc3)CC2)cc1 | -3% |
| Cc1ccc(C)c(NC(=O)CCC(=O)N/N=C2/CC(=O)CC(C)(C)C2)c1 | 3.3% |
| CC(=O)Nc1ccc(NC(=O)CSc2nnnn2C2CCCCC2)cc1 | -2.8% |
| COc1cccc(CN(C)CC2CCCN(CCc3ccc(Cl)cc3)C2)c1OC (stereo unspecified) | 75.1% (active) |
| CCCC(=O)Nc1nc2ccc(NC(=O)c3c(F)c(F)c(OC)c(F)c3F)cc2s1 | 68.7% (active) |
| O=C(CC(CC(=O)c1ccccc1)c1ccco1)c1ccccc1 | 4.2% |
| Cc1cccn2c(CNCC(C)Oc3cccnc3)c(C(=O)N3CCOCC3)nc12 (stereo unspecified) | -5% |
| COc1ccccc1NC(=O)C(C)OC(=O)c1ccc(-n2cnnn2)cc1 (stereo unspecified) | 2.1% |
| CCOC(=O)N1CCC(Nc2c(NCCN3CCN(c4cccc(Cl)c4)CC3)c(=O)c2=O)CC1 | 1.5% |

| Compound | inhibition |
| --- | --- |
| COc1ccccc1C1=CC(=O)CCC1 | 47.3% |
| Cc1cccc(N2CCN(C(=O)c3cccc(N4C(=O)C5C6C=CC(C6)C5C4=O)c3)CC2)c1C (stereo unspecified) | -1.1% |
| CCCN(CCC)c1nc2c(C)cccn2c(=O)c1/C=C1/SC(=S)N(Cc2ccco2)C1=O | 57.2% (active) |
| COC(=O)C1=C(C)N(Cc2ccccc2)C(=NCCCOC(C)C)N[C@H]1c1ccccc1 | -2.7% |
| C=C(C)CNC(=S)Nc1ccc(S(=O)(=O)Nc2cnc3ccccc3n2)cc1 | 9.1% |
| Cc1cc(C)n(CCNC(=O)CC2C(=O)NCCN2Cc2ccc(C)o2)n1 (stereo unspecified) | -10.6% |
| COc1cccc(Nc2ncccc2C(=O)O)c1 | -1.7% |
| Cc1cccc(N(C)C(=O)c2cc(S(=O)(=O)N3CCCCC3)c[nH]2)c1 | -3.8% |
| CCOC(=O)C1(C)CCCN(C(=O)c2ccc(F)c(Cl)c2)C1 (stereo unspecified) | 71.1% (active) |
| O=S(=O)(N/N=C\c1cccn1-c1ccccc1)c1ccc2ccccc2c1 | -0.4% |
| CCOC(=O)C1=C(CN2CCc3ccccc32)NC(=O)NC1c1ccc(Cl)cc1 (stereo unspecified) | -0.5% |
| Cc1nc2c(C(=O)NCc3ccc4c(c3)OCO4)c[nH]n2c(=O)c1Cc1ccccc1F | -2.7% |
| Cc1ccc(OCCC(=O)OCC(=O)N2c3ccccc3NC(=O)C2(C)C)cc1 | 3.1% |
| O=C(CCS(=O)(=O)c1ccccc1)NC1CCCC1 | -1.3% |
| Cc1ccc(-c2nnn(CC(=O)N(Cc3ccco3)C(C(=O)NC(C)(C)C)c3ccncc3)n2)o1 (stereo unspecified) | 3.8% |
| CC(=O)c1cccc(-c2cnc3c(NC=O)cc(-c4ccccc4Oc4ccccc4)cn23)c1 | 13.9% |
| Brc1ccccc1C1Nc2cccc3cccc(c23)N1 | 72.2% (active) |
| CCC(=O)Nc1c(C)n[nH]c1C | -0.1% |
| C/C=C/c1ccc(OCC(O)CN2CCCCCCC2)c(OC)c1 (stereo unspecified) | -1% |
| CCOc1ccc(OCCSc2nc3ccccc3n2CC(=O)O)cc1 | -4.7% |
| C=CCC[C@@H](CCCCC)OC(=O)/C=C/[C@@H](O)[C@H](O)C[C@H](O)CC=C | -9.1% |
| CS(=O)(=O)N(Cc1ccc(Cl)cc1)c1ccc(C(=O)NCCSCc2ccco2)cc1 | 95.2% (active) |
| NC(=O)CCCC1=NS(=O)(=O)c2ccccc2N1 | -3.9% |

| Compound | inhibition |
| --- | --- |
| COc1cccc(-c2sc3ccc(OC)cc3c2-c2ccc(OCCN3CCCCC3)cc2)c1 | 14.7% |
| O=C(CCCN1CCc2[nH]c3ccc(F)cc3c2C1)c1ccc(F)cc1 | 38.3% |
| O=C(CC1C(=O)NCCN1Cc1ccc(-c2ccccc2)cc1)NCC1CCOCC1 (stereo unspecified) | 1.1% |
| C=CCn1c(SCC(=O)Nc2ccc(NC(C)=O)cc2)nc2sc(C)c(C)c2c1=O | -3.1% |
| O=C(NCc1ccccc1)C(c1cccnc1)N(C(=O)c1csnn1)c1ccc(F)cc1 (stereo unspecified) | 12.4% |
| COc1ccc(NC(=O)C(c2ccncc2)n2c(=O)c(-c3cc4ccccc4[nH]3)nc3ccccc32)cc1 (stereo unspecified) | 19.8% |
| CN(c1ccccc1)S(=O)(=O)c1ccc(NC(=O)COc2ccccc2)cc1 | 16.3% |
| CCc1cccc(C)c1NC(=S)N(CCCN1CCN(C)CC1)Cc1cccs1 | -1.6% |
| CCCCCn1c(=O)[nH]c2cc(C(=O)NCCCN3CCCCC3C)ccc2c1=O (stereo unspecified) | -0.7% |
| CCOc1ccc(N2C(=O)CN(c3cccc4ccccc34)C2=S)cc1 | -2.1% |
| COc1ccc(-c2cn[nH]c2-c2ccc(OC)cc2)cc1 | 65.6% (active) |
| Cc1cccc(C)c1NC(=O)COC(=O)c1ccccc1O | -9.6% |
| COc1ccc(OCc2nnc3n2N=C(c2ccccc2)C(CC(=O)O)S3)cc1 (stereo unspecified) | 32.9% |
| CCCCNC(=O)C(C)N(CCN(C)C)C(=O)CCCCCN1C(=O)NC(c2ccc(Cl)cc2)C(C(=O)OCc2ccccc2)=C1C (stereo unspecified) | 61.8% (active) |
| O=[N+]([O-])/C=C/c1ccc2c(ccn2Cc2ccccc2)c1 | 79.9% (active) |
| NC(=O)c1ccccc1N(Cc1ccccc1)S(=O)(=O)c1ccccc1 | 11.2% |
| Cc1ccc(NC(=S)N(CCCN2CCCC2)Cc2cccn2Cc2ccc(Cl)cc2)cc1 | 75.2% (active) |
| C/C(=N\NC(=O)c1ccc(C)cc1)C1C(=O)c2ccccc2C1=O | -2.2% |
| CC(=O)N1CCc2cc(S(=O)(=O)Nc3ccccc3N3CCN(C)CC3)ccc21 | 3.6% |
| CCOC(=O)C1(Cc2cccc(OC)c2)CCN(C(C)COC)CC1 (stereo unspecified) | -0.5% |
| CC1CCC(NS(=O)(=O)c2ccc3c(c2)CC(=O)N3)CC1 (stereo unspecified) | -3.8% |
| COc1ccc2c(c1)C(=C(C#N)C#N)C(=O)N2CCc1ccccc1 | 97.9% (active) |
| CCCCCC(O)(CCN1CCCCC1)c1ccccc1 (stereo unspecified) | 1.7% |

| Compound | inhibition |
| --- | --- |
| NS(=O)(=O)c1cc(Cl)c(Cl)c(S(N)(=O)=O)c1 | 0.8% |
| CCCCn1c(-c2cccc(C)c2)nc2cc3[nH]c(=O)c(C(C)C)nc3cc21 | 7.2% |
| Cc1nn(-c2ncc(C(F)(F)F)cc2Cl)c(=O)n1-c1ccccc1 | -0.5% |
| Cc1nc(-c2ccc(Cl)cc2)sc1C1(C)CC(c2ccc(Br)cc2)=NO1 (stereo unspecified) | 56.1% (active) |
| COc1ccc(-c2c(C#Cc3ccccc3)c3ccccc3n2C)cc1 | -3.3% |
| Cc1nn(CC(=O)NCCc2ccccc2)c(=O)c2cc3occc3n12 | -1.6% |
| COc1ccc(Cl)cc1C(=O)OCC(=O)NCc1cccs1 | 20.4% |
| COc1ccccc1CC(NC(C)=O)C(=O)NC1CCN(C(=O)Nc2ccccc2Cl)CC1 (stereo unspecified) | 6.8% |
| CCNC(=O)COC(=O)CCNC(=O)c1cccc(C)c1 | -0.6% |
| COCCNc1nc(Nc2ccccc2Cl)c2sc(-c3ccccc3)cc2n1 | 47.2% |
| COc1cc(/C=C2/C(=O)ON=C2C)ccc1OCc1ccccc1F | 60.6% (active) |
| Cc1ccc(Nc2cc(=O)n(C3CCCCC3)c(=O)[nH]2)cc1C | -1.1% |
| COc1ccccc1CNC(=O)c1cc(-c2cc(Cl)ccc2C)n[nH]1 | 2.8% |
| Cc1cc(C)cc(NC(=O)NC2CCN(CC(=O)Nc3cccc(Cl)c3C)CC2)c1 | 9.3% |
| OCCn1c(-c2ccccc2)csc1=Nc1ccccc1 | -1.3% |
| COc1ccc(S(=O)(=O)N(C)C)cc1NC(=O)COC(=O)c1n[nH]c2ccccc12 | -22.7% |
| COc1ccc(F)cc1C(=O)COC(=O)c1n[nH]c(=O)c2ccccc12 | 3.6% |
| Nc1ccn(CC(=O)N2CCN(c3ccccn3)CC2)c(=O)n1 | 6.5% |
| Cc1cnc(C(=O)OCc2c(C)cc(C(C)(C)C)cc2C)cn1 | 63.8% (active) |
| Cc1cc(C)cc(NC(=O)c2cccc(NC(=O)C3C4CC5OC(=O)C3C5C4)c2)c1 (stereo unspecified) | -3.6% |
| COc1ccccc1N1CCN(c2nc(C)cc(=O)[nH]2)CC1 | 0.2% |
| O=C(CSc1ccccc1)Nc1cc(Cl)ccc1Oc1ccccc1 | -1.8% |
